Test results: the supplement of paper PMC12645437, “Orthogonal IMiD-Degron Pairs Induce Selective Protein Degradation in Cells” (ACS Chemical Biology, 2025)
Whole data set: some 8,300 sequences, median “log2 fold change of degron read counts, EGFP-low vs EGFP+ sorted cells (limma voom), compound-induced degradation” near -1.1, cut for the highest 2% near 3.2. The entries come from a sample that favours the highest values as a whole.

T1: CRBN, Q96SW2
T1 chain: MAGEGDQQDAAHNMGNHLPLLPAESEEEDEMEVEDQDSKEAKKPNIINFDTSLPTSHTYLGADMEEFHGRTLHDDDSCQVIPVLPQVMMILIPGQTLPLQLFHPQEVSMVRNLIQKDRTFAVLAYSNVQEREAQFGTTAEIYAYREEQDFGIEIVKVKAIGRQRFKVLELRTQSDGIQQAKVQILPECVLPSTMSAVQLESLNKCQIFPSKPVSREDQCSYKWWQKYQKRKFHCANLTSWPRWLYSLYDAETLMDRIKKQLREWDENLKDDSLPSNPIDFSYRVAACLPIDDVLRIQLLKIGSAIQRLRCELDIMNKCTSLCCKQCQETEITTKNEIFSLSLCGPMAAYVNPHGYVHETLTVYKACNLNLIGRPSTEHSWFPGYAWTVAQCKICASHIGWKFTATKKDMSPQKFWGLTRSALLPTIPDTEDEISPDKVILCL


Target: T1, CRBN, Q96SW2
Test: log2 fold change of degron read counts, EGFP-low vs EGFP+ sorted cells (limma voom), compound-induced degradation; higher = more compound-induced degradation of the degron-EGFP fusion; degrons are variants of IKZF1/3 zinc finger 2; compound dose not given here
Details: Jurkat, 18 h
[1] = compound: compound 19 (5-tert-butyl-thalidomide)
[2] = compound: compound 22 (5-morpholino-thalidomide)
[3] = compound: compound 33 (diphenyl IMiD analogue)
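Also: pooled lentiviral library of zinc finger degron-EGFP fusions in mCherry-positive Jurkat cells, FACS-sorted after compound exposure, with degron abundance counted by next-generation sequencing.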

Row | Sequence | log2 fold change of degron read counts [1] | log2 fold change of degron read counts [2] | log2 fold change of degron read counts [3] | log2 fold change of degron read counts (compound: thalidomide)
1 | LTCNQCGFKCTQKGNLLRHIKL [46L_47T_49N_50Q_52G_53F_54K_55C_67L_, Q9UKT9] | -2.23 | -1.85 | -2.34 | -1.79
2 | FSCPICGRIFTQKGNLLRHIKL [46F_47S_49P_50I_52G_53R_54I_55F_67L_, Q9UKT9] | -0.412 | -0.447 | 1.06 | 0.174
3 | FSCPICGAIFTQKGNLLRHIKL [46F_47S_49P_50I_52G_53A_54I_55F_67L_, Q9UKT9] | 1.58 | 1.34 | 2.26 | 0.935
4 | FGCPICGRIFTQKGNLLRHIKL [46F_47G_49P_50I_52G_53R_54I_55F_67L_, Q9UKT9] | 3.47 | 1.77 | 0.585 | -0.161
5 | FVCPICGAIFTQKGNLLRHIKL [46F_47V_49P_50I_52G_53A_54I_55F_67L_, Q9UKT9] | -0.598 | 0.358 | 1.51 | 1.69
6 | FQCPICGAIFTQKGNLLRHIKL [46F_47Q_49P_50I_52G_53A_54I_55F_67L_, Q9UKT9] | -0.241 | 3.26 | 2.84 | 3.79
7 | FTCPICGRIFTQKGNLLRHIKL [46F_47T_49P_50I_52G_53R_54I_55F_67L_, Q9UKT9] | -1.75 | -0.494 | 0.959 | 1.17
8 | FKCPICGAIFTQKGNLLRHIKL [46F_47K_49P_50I_52G_53A_54I_55F_67L_, Q9UKT9] | -2.31 | -3.23 | -3.09 | -1.63
9 | FYCPICGAIFTQKGNLLRHIKL [46F_47Y_49P_50I_52G_53A_54I_55F_67L_, Q9UKT9] | 2.75 | 2.82 | 1.86 | 0.386
10 | FGCPICGAIFTQKGNLLRHIKL [46F_47G_49P_50I_52G_53A_54I_55F_67L_, Q9UKT9] | 3.81 | 2.51 | 2.55 | 0.986
11 | FSCDVCGALFTQKGNLLRHIKL [46F_47S_49D_50V_52G_53A_54L_55F_67L_, Q9UKT9] | -1.17 | -1.66 | 0.461 | -2.2
12 | FECEQCGAGFTQKGNLLRHIKL [46F_47E_49E_50Q_52G_53A_54G_55F_67L_, Q9UKT9] | -1.66 | -2.94 | -1.37 | -1.37
13 | FRCSVCGHNFTQKGNLLRHIKL [46F_47R_49S_50V_52G_53H_54N_55F_67L_, Q9UKT9] | -2.2 | -2.6 | -2.8 | -2.89
14 | FICEICGHSFTQKGNLLRHIKL [46F_47I_49E_50I_52G_53H_54S_55F_67L_, Q9UKT9] | -3.27 | -2.78 | -2.2 | -2.17
15 | FCCDICGAEFTQKGNLLRHIKL [46F_47C_49D_50I_52G_53A_54E_55F_67L_, Q9UKT9] | 0.189 | -0.292 | -0.603 | -0.702
16 | FTCNQCGHTFTQKGNLLRHIKL [46F_47T_49N_50Q_52G_53H_54T_55F_67L_, Q9UKT9] | -3.38 | -3.31 | -3.66 | -2.92
17 | FMCDVCGAIFTQKGNLLRHIKL [46F_47M_49D_50V_52G_53A_54I_55F_67L_, Q9UKT9] | -2.28 | -2.09 | 0.171 | -1.7
18 | FWCNICGARFTQKGNLLRHIKL [46F_47W_49N_50I_52G_53A_54R_55F_67L_, Q9UKT9] | 2.19 | 3.34 | 0.85 | 0.523
19 | FQCNICGARFTQKGNLLRHIKL [46F_47Q_49N_50I_52G_53A_54R_55F_67L_, Q9UKT9] | -0.916 | 0.973 | 0.399 | 3.26

Row | Sequence | log2 fold change of degron read counts [1] | log2 fold change of degron read counts [2] | log2 fold change of degron read counts [3] | log2 fold change of degron read counts (compound: thalidomide)
20 | FNCNICGARFTQKGNLLRHIKL [46F_47N_49N_50I_52G_53A_54R_55F_67L_, Q9UKT9] | 1.28 | 0.255 | -1.05 | -0.266
21 | FTCNICGARFTQKGNLLRHIKL [46F_47T_49N_50I_52G_53A_54R_55F_67L_, Q9UKT9] | 0.313 | 1.57 | 0.916 | 2.41
22 | FYCNICGARFTQKGNLLRHIKL [46F_47Y_49N_50I_52G_53A_54R_55F_67L_, Q9UKT9] | 1.83 | 2.47 | -0.345 | -0.644
23 | FLCNICGARFTQKGNLLRHIKL [46F_47L_49N_50I_52G_53A_54R_55F_67L_, Q9UKT9] | -1.1 | -1.89 | -0.701 | 0.842
24 | LHCPICGFWCTQKGNLLRHIKL [46L_47H_49P_50I_52G_53F_54W_55C_67L_, Q9UKT9] | 1.34 | 1.54 | 2.54 | 1.59
25 | FQCPICGHNFTQKGNLLRHIKL [46F_47Q_49P_50I_52G_53H_54N_55F_67L_, Q9UKT9] | -2.9 | -1.92 | -1.21 | 0.375
26 | LQCPICGFTCTQKGNLLRHIKL [46L_47Q_49P_50I_52G_53F_54T_55C_67L_, Q9UKT9] | 1.75 | 2.59 | 2.54 | 3.66
27 | LSCPICGFTCTQKGNLLRHIKL [46L_47S_49P_50I_52G_53F_54T_55C_67L_, Q9UKT9] | 3.13 | 2.83 | 2.48 | 2.59
28 | LRCPICGFTCTQKGNLLRHIKL [46L_47R_49P_50I_52G_53F_54T_55C_67L_, Q9UKT9] | 0.326 | 0.593 | 1.93 | 2.23
29 | LICPICGFTCTQKGNLLRHIKL [46L_47I_49P_50I_52G_53F_54T_55C_67L_, Q9UKT9] | 0.369 | 2.36 | 2.13 | 2.81
30 | LFCPICGFTCTQKGNLLRHIKL [46L_47F_49P_50I_52G_53F_54T_55C_67L_, Q9UKT9] | 3.39 | 3.54 | 2.49 | 2.69
31 | LVCPICGFTCTQKGNLLRHIKL [46L_47V_49P_50I_52G_53F_54T_55C_67L_, Q9UKT9] | 1.27 | 2.61 | 2.22 | 3.21
32 | LLCPICGFTCTQKGNLLRHIKL [46L_47L_49P_50I_52G_53F_54T_55C_67L_, Q9UKT9] | 0.147 | 0.286 | 1.38 | 2.64
33 | LKCPICGFTCTQKGNLLRHIKL [46L_47K_49P_50I_52G_53F_54T_55C_67L_, Q9UKT9] | -0.865 | -1.65 | -1.59 | 0.662
34 | LMCPICGFTCTQKGNLLRHIKL [46L_47M_49P_50I_52G_53F_54T_55C_67L_, Q9UKT9] | -0.0285 | 1.97 | 2.76 | 2.79
35 | LACPICGFTCTQKGNLLRHIKL [46L_47A_49P_50I_52G_53F_54T_55C_67L_, Q9UKT9] | 3.68 | 3.23 | 2.51 | 2.61
36 | LHCPICGFTCTQKGNLLRHIKL [46L_47H_49P_50I_52G_53F_54T_55C_67L_, Q9UKT9] | 2.75 | 2.97 | 2.8 | 2.34
37 | LTCPICGFTCTQKGNLLRHIKL [46L_47T_49P_50I_52G_53F_54T_55C_67L_, Q9UKT9] | 1.57 | 3.31 | 2.65 | 3.44
